Laboratory results taken from PubChem BioAssay AID2796 (The Scripps Research Institute Molecular Screening Center, 2010).
About 8,000 (2.5%) of roughly 320,000 compounds were called active. Rule as the data show it: active = activation above about 47%; inactive = the rest. The entries come from a sample that favours actives as a whole.

Target: Aryl hydrocarbon receptor (Homo sapiens) (UniProt P35869)
Experiment: AHR activators, primary screen, cell-based, luminescence, luciferase reporter, human (AID 2796);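 also: 0% = vehicle wells and 100% = reference agonist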
Conditions: AHR-responsive luciferase reporter cells, at 5 µM, active compounds read high

Chain of Aryl hydrocarbon receptor (Homo sapiens) (P35869 whole entry, looked up): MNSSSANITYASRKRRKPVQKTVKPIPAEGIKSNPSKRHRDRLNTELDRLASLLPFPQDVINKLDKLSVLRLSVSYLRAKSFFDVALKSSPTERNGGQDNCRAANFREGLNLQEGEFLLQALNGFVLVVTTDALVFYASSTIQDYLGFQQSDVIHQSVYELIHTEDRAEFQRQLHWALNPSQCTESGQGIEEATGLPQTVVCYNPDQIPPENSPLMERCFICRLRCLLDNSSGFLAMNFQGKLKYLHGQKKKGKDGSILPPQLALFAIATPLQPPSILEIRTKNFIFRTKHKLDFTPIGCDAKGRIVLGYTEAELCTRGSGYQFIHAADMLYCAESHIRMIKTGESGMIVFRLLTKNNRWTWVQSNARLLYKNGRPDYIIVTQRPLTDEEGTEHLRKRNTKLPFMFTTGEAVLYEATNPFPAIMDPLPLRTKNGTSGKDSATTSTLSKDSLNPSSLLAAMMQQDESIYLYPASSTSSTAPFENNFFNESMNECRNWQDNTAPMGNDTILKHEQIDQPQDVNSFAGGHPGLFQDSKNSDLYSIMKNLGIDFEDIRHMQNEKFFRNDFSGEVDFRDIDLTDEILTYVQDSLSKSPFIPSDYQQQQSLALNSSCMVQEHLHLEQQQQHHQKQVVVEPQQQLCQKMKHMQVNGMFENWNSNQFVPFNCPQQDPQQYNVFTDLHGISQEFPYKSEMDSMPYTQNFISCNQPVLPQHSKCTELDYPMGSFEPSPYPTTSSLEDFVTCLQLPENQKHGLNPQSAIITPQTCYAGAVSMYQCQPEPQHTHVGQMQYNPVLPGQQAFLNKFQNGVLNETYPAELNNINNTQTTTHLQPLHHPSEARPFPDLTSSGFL

| Compound | activation |
| --- | --- |
| O=C(NCCc1ccccn1)c1nc(Cn2cc([N+](=O)[O-])cn2)no1 | 0.9% (inactive) |
| O=C(Nc1cc(C(F)(F)F)ccc1Cl)c1cc(C2CC2)on1 | 20.4% (inactive) |
| NC(=S)N/N=C/c1coc2cc(Cl)ccc2c1=O | 60.2% (active) |
| O=C(Nc1nnc(COc2ccccc2)s1)Nc1ccccc1F | 10.9% (inactive) |
| CCNC(=S)N1CCN(S(=O)(=O)c2ccc(Cl)s2)CC1 | -1.16% (inactive) |
| Cc1ccc(C2(C(F)(F)F)N=C3Sc4cc(C)cc(C)c4N3C(=O)N2)cc1 (configuration not stated) | 70.8% (active) |
| C=CC[C@@H](Cc1ccc(F)cc1)C(=O)OC[C@H]1CCCN1C(=O)[C@H](CC=C)CC(=O)N(CCO)Cc1ccccc1 | -1.59% (inactive) |
| CC(NC(=O)COc1ccc(-c2ccccc2)cc1)C1CCCO1 (configuration not stated) | 19.8% (inactive) |
| Cc1c(CN2CC[C@@H](N3CCN(c4ccccn4)CC3)[C@H](O)C2)[nH]c2ccc(F)cc12 | 2.27% (inactive) |
| FC(F)(F)c1cnc(Oc2ccccc2-c2nnc(-c3ccc(Cl)cc3)o2)c(Cl)c1 | 1.03% (inactive) |
| O=S(=O)(Cc1ccccc1)c1nc2ccccc2n1Cc1ccccn1 | -1.4% (inactive) |
| Clc1cccc(Cl)c1Cn1nnc(-c2cccs2)n1 | 64.8% (active) |
| Cc1cc(=O)oc2ccc(OCC(=O)O)cc12 | -5.16% (inactive) |
| Cc1c([N+](=O)[O-])c(N)nn1C | 2.61% (inactive) |
| CCCNC(=O)CSc1nc(Cc2ccccc2)nc2ccccc12 | -0.23% (inactive) |
| COc1ccc(Nc2nc(=O)[nH]nc2C)cc1 | -3.65% (inactive) |
| CCCCNC(=O)Nc1c(C)cc(SC#N)cc1C | 3.18% (inactive) |
| O=C(CN(C(=O)CNC(=O)c1cccs1)c1cccc(F)c1)NC1CCCCC1 | 1.69% (inactive) |
| C=CCN1C2CCCC1CC(NC(=S)Nc1cccc(OC)c1)C2 (configuration not stated) | -0.24% (inactive) |
| C=CCNc1ncnc2ccc(Br)cc12 | 0.32% (inactive) |
| O=C(NN=Cc1ccc(N2CCOCC2)cc1)c1cc2ccccc2cc1O | 11.3% (inactive) |

| Compound | activation |
| --- | --- |
| Cc1nc(NC(=O)CN(C)S(=O)(=O)c2ccc(Cl)cc2)sc1C | 5.19% (inactive) |
| COc1ccc2nc(NC(=O)[C@@H]3CCCN3C(=O)c3cccs3)sc2c1 | 23.1% (inactive) |
| COCCCNc1nc2c(-c3cccc(C(F)(F)F)c3)nnn2c2ccccc12 | 29% (inactive) |
| CCN(CC)CC1(O)CCN(C(=O)c2ccc(Cl)c(Cl)c2)CC1 | 10.4% (inactive) |
| Cn1cccc1/C=N/NC(=O)CNc1cccc2ccccc12 | 5.35% (inactive) |
| CCOC(=O)N1CCN(C(=O)COCc2cc(-c3ccc4c(c3)OCO4)on2)CC1 | 0.94% (inactive) |
| O=C(Nc1cccc(S(=O)(=O)N2CCCCC2)c1)c1ccc2c(c1)OCO2 | 56% (active) |
| O=C(c1cc2ccccc2s1)N1CCN(c2ccccn2)CC1 | 27.8% (inactive) |
| Cn1cc(CCC(=O)NCc2ccc3c(c2)OCO3)c2ccccc21 | 8.58% (inactive) |
| Cc1cccc(Nc2nc(NCCO)nc(N3CCCC3)n2)c1 | 19.5% (inactive) |
| Cc1ccc(C(=O)Cc2nnc(C)s2)cc1 | -0.8% (inactive) |
| O=C(NC(=O)c1ccc(Cl)c(Cl)c1)OC1CCS(=O)(=O)C1 (configuration not stated) | 2.16% (inactive) |
| C=CC1=C(C(=O)O)N2C(=O)[C@@H](NC(=O)/C(=N\OCC(=O)O)c3csc(N)n3)[C@H]2SC1 | -1.86% (inactive) |
| COC(=O)c1c(-c2cccs2)csc1NC(=O)CSc1ncnc2sc(C)c(C)c12 | 6.7% (inactive) |
| COc1ccccc1-c1cc(C(=O)N2CCCCC2)no1 | 32.7% (inactive) |
| COC(=O)c1ccc(NC(=O)CSc2nc(N)c(NC(=O)c3ccc(Br)o3)c(=O)[nH]2)cc1 | -1.66% (inactive) |
| O=C(Oc1c(-c2ccco2)oc2ccccc2c1=O)c1cccnc1 | 2.09% (inactive) |
| COc1ccc(CCNC(=O)CCc2cn(C)c3ccccc23)c(OC)c1 | 48.4% (active) |
| Cc1nn2c3cc(N4CCOCC4)ccc3nc2c2ccccc12 | 144% (active) |
| O=C(NC(=S)Nc1ccc(Br)cc1F)C1CCCCC1 | -1.21% (inactive) |
| COc1ccc(-c2[nH]nc(-c3ccccc3)c2-c2nc3ccccc3[nH]2)cc1 | 4.79% (inactive) |

| Compound | activation |
| --- | --- |
| COc1cc(C(=O)NCc2nnc(SCC(=O)Nc3nc4ccc(C)cc4s3)o2)cc(OC)c1OC | -5.66% (inactive) |
| Nc1nnnn1/N=C/c1cccc(Br)c1 | 0.74% (inactive) |
| Cc1[nH]nc(SCC(=O)NCC(C)C)c1[N+](=O)[O-] | -0.18% (inactive) |
| CC1(C)CC(CCC(=O)Nc2ccccc2Cl)C(=O)O1 (configuration not stated) | -0.84% (inactive) |
| O=C(Nc1cccc([N+](=O)[O-])c1)c1ccc2c(c1)OCO2 | 14.3% (inactive) |
| COc1ccc2sc(-c3ccccc3OC)c(-c3ccc(OCCN4CCCC4)cc3)c2c1 | 1.65% (inactive) |
| O=C(NCc1ccc2c(c1)OCO2)c1c(-c2ccsc2)sc2ccccc12 | 44.7% (inactive) |
| COc1ccc2[nH]c(C(=O)N/N=C/c3cc(OC)c(OC)c(OC)c3)cc2c1 | 30.9% (inactive) |
| Cn1cccc1C(=O)OCC(=O)NCCc1ccccc1 | 7.54% (inactive) |
| Cc1ccc(S(=O)(=O)N(CC(=O)Nc2cccc([N+](=O)[O-])c2)Cc2ccc(Cl)cc2)cc1 | 6.55% (inactive) |
| Cc1cc(O)c(C(=O)/C=C/c2c(F)c(F)c(F)c(F)c2F)c(=O)o1 | 99.4% (active) |
| OCCNc1nc(Nc2ccc(Cl)c(Cl)c2)nc2ccccc12 | 124% (active) |
| COc1ccccc1NC(=O)c1c(Br)cnn1C | 57.9% (active) |
| COc1cc(Cl)ccc1OCc1cc(C(=O)N2CC[C@@H]3CCCC[C@H]3C2)no1 | 6.28% (inactive) |
| Cc1cccc(C(=O)N2CCN(S(=O)(=O)N3CCCCC3)CC2)c1 | 0.85% (inactive) |
| COc1cccc2sc3cc(NCC[C@@H]4CCCN4C)ccc3c(=O)c12 | 72.2% (active) |
| O=C(NC(=S)N1CCN(Cc2ccccc2)CC1)c1ccccc1 | 2.61% (inactive) |
| COc1cc(NC(=O)c2ccc3c(c2)OCO3)ccc1NC(=O)c1cccs1 | 12.8% (inactive) |
| CCn1c2ccccc2c2cc(CC(N)=O)ccc21 | 1.45% (inactive) |
| COc1ccccc1C(=O)NCCC(=O)NN1C(=O)NC2(CCCCC2)C1=O | -0.92% (inactive) |
